# Data taken from the supplement of paper PMC10849652.
# Targets with a hit are over-represented here; the source holds about 8,800 in all. About 0.5% of all pairs of compound and target were hits. A number with no mark means an inactive call.
# Compound: C#Cc1cccc(Nc2ncnc3cc(OCCOC)c(OCCOC)cc23)c1 [erlotinib]
# Experiment: log2 fold change, soluble protein after heating vs DMSO (PISA); higher = thermal stabilisation; K562 lysate, 10 uM; active = over 0.2 and 3.5 SD of the protein, either way, in both replicates (recomputed)
# In short: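 Following dounce homogenisation of K562 pellets in PBS pH 7.4 with 1 mM MgCl2, crude extract at 1 mg/mL protein was incubated for 30 min with 10 μM compound. Aliquots were then heated for 3 min over 48°C-58°C and pooled, NP-40 was added to 0.5% at 4°C, and soluble protein was recovered as the supernatant at 21,000xg for 90 min. Channel-sum-equalised TMTpro 16plex LC-MS/MS quantified this protein. Each value, from duplicates, is a log-two fold change in thermal stability relative to solvent controls.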
# Chain of UniProt Q8NF50 (Q8NF50 whole entry, looked up): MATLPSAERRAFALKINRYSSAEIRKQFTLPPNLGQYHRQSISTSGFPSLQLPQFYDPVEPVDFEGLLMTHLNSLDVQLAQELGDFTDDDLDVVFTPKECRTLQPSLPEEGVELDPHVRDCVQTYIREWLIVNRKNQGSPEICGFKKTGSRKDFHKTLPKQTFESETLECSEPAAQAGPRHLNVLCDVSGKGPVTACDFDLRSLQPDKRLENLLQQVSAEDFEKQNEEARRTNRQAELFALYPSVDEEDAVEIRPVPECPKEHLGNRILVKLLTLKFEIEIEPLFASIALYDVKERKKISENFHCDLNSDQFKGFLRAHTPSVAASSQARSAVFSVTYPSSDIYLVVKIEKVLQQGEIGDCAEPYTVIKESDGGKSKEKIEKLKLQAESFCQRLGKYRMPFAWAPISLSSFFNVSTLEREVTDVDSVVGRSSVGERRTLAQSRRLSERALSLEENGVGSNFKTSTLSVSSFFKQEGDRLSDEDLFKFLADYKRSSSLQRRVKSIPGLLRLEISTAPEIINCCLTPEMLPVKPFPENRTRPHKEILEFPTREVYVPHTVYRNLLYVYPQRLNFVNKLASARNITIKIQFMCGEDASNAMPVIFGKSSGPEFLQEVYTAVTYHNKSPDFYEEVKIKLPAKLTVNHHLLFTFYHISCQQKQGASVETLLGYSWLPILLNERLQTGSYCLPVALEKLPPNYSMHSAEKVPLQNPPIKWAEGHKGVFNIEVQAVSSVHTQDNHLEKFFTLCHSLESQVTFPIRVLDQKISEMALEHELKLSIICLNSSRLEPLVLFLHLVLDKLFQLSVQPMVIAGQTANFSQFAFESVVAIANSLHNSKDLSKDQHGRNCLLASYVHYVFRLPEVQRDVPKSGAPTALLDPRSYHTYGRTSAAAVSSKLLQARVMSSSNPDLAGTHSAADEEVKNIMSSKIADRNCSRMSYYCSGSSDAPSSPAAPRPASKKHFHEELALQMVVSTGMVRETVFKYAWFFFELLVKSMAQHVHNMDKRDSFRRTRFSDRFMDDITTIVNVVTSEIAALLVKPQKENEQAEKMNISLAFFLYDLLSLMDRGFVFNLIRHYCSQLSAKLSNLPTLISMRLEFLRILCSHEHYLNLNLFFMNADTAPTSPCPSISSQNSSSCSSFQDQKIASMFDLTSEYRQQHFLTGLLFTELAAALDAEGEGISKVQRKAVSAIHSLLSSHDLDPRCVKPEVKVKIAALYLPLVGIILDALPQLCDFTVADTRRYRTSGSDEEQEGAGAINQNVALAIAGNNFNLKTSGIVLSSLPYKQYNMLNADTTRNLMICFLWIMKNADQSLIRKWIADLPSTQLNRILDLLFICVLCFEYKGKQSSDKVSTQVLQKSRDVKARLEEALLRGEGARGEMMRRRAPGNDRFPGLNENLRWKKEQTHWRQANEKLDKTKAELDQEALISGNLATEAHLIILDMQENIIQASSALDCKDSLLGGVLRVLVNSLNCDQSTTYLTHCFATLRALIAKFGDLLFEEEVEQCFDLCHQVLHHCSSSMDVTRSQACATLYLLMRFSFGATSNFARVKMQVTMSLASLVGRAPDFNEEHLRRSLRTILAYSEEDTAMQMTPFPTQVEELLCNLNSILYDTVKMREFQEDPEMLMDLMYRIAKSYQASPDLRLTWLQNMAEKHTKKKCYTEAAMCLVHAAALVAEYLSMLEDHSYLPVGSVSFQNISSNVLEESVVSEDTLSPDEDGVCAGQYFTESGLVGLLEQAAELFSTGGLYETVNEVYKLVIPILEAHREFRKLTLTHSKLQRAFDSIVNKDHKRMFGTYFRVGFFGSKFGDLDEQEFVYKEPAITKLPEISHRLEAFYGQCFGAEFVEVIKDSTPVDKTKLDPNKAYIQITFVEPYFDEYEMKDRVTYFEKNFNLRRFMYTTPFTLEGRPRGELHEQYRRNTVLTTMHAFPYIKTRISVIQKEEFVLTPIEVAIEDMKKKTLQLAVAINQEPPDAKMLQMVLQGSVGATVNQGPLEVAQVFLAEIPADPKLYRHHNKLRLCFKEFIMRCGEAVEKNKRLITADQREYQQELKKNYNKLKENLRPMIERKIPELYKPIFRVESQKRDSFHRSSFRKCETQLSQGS
# Chain of UniProt Q9NSV4 (Q9NSV4 whole entry, looked up): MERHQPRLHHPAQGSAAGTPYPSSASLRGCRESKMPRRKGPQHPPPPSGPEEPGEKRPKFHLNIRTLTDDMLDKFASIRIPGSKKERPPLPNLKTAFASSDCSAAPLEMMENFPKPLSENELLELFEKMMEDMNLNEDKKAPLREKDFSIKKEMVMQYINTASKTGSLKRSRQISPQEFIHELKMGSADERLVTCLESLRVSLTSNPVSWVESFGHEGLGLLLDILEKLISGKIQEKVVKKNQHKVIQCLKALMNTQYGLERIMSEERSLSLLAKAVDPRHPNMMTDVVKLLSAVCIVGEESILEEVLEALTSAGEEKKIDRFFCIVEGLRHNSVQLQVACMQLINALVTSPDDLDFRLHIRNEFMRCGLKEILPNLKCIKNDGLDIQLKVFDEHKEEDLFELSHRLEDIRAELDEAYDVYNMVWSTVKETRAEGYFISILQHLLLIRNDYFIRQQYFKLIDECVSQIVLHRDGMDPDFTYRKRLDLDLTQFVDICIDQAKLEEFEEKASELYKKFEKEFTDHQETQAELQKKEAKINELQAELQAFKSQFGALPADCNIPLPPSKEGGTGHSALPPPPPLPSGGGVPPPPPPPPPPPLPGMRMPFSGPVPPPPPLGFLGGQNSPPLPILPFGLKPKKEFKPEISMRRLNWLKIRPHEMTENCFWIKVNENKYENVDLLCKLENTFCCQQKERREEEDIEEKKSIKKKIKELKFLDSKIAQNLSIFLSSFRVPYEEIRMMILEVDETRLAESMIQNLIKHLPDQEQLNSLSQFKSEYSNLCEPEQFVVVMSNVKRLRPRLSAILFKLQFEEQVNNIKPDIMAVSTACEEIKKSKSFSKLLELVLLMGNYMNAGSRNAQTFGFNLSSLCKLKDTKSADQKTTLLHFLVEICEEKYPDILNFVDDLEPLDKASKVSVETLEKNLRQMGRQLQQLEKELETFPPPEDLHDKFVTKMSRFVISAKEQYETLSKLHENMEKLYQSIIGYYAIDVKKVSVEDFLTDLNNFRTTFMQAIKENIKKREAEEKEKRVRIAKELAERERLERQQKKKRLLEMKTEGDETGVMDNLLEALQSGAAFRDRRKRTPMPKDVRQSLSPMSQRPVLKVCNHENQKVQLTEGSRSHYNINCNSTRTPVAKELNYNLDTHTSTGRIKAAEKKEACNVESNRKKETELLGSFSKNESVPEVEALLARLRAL
# Chain of UniProt Q8WUH1 (Q8WUH1 whole entry, looked up): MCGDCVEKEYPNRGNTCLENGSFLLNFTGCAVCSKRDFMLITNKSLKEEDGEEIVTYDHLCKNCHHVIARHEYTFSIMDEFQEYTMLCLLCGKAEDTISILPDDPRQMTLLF
# Chain of UniProt Q96KC8 (Q96KC8 whole entry, looked up): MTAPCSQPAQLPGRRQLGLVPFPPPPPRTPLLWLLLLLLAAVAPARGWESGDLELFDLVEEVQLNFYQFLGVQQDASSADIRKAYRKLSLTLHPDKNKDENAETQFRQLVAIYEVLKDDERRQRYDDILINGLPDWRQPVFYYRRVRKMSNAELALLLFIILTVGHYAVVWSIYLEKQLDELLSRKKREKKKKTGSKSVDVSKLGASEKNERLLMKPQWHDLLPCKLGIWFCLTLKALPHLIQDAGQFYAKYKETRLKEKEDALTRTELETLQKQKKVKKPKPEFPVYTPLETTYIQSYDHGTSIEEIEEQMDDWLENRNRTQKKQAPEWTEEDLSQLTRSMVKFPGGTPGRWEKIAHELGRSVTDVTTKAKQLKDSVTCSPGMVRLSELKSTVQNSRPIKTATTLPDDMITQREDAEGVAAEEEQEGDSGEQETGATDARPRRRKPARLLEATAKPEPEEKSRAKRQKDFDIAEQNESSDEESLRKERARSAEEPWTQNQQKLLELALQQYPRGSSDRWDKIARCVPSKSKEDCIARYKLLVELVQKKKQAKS
# Chain of UniProt P50570 (P50570 whole entry, looked up): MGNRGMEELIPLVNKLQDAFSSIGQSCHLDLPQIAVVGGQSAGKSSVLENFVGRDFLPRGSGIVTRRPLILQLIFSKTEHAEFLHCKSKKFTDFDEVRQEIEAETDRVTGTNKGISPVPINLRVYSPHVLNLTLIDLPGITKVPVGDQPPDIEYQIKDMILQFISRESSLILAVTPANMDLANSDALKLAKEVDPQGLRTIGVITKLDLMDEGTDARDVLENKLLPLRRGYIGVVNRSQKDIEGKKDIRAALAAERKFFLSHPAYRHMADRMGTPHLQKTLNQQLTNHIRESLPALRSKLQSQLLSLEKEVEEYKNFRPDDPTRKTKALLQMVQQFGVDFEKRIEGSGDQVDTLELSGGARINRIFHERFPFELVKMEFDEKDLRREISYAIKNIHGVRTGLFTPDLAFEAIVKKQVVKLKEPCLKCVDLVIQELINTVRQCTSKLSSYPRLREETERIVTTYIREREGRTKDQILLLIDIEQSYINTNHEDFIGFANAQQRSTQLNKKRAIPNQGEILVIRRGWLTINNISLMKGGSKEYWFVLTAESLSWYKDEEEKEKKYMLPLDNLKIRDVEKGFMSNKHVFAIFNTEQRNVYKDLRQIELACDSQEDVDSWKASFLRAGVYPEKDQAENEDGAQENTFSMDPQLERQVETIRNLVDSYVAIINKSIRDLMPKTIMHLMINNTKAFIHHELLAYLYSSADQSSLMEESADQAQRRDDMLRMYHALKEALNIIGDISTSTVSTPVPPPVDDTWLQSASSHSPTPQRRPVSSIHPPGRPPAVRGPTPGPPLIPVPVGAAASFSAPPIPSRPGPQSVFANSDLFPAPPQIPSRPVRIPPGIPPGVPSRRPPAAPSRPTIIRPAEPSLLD
# Chain of UniProt P29373 (P29373 whole entry, looked up): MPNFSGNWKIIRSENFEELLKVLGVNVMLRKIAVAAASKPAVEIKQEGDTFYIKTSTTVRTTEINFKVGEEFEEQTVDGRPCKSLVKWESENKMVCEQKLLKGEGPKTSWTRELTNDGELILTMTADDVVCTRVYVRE
# Chain of UniProt P99999 (P99999 whole entry, looked up): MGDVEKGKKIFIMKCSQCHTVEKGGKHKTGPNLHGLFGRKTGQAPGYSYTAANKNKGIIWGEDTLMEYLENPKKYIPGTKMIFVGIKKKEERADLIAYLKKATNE
row,Target,log2 fold change
1,CIB1 (UniProt Q99828),-0.039
2,COL6A5 (UniProt A8TX70),0.064
3,DFFB (UniProt O76075),-0.055
4,CSNK1G3 (UniProt Q9Y6M4),-0.115
5,DNM2 (UniProt P50570),0.045
6,COPZ1 isoform 4 (UniProt P61923),-0.029
7,DPH5 isoform 5 (UniProt Q9H2P9),0.008
8,COQ9 (UniProt O75208),-0.015
9,DLD (UniProt P09622),0.014
10,CLP1 (UniProt Q92989),0.024
11,DMAC2L (UniProt Q99766),-0.057
12,DOCK10 (UniProt Q96BY6),-0.23
13,CIAO2A (UniProt Q9H5X1),-0.052
14,DNAJC1 (UniProt Q96KC8),-0.018
15,DIAPH3 (UniProt Q9NSV4),0.042
16,CNP (UniProt P09543),-0.005
17,CHURC1 isoform 2 (UniProt Q8WUH1),0.05

row,Target,log2 fold change
1,CYCS (UniProt P99999),-0.022
2,CSNK2B (UniProt P67870),0.045
3,DOCK8 (UniProt Q8NF50),-0.001
4,CRABP2 (UniProt P29373),0.026
5,DENND6A (UniProt Q8IWF6),-0.019
6,CHMP4A isoform 2 (UniProt Q9BY43),-0.046
7,CLCN3 (UniProt P51790),-0.047
8,DHRS11 (UniProt Q6UWP2),0.054
9,COTL1 (UniProt Q14019),-0.012
10,CMBL (UniProt Q96DG6),0.026
11,CPT1A (UniProt P50416),-0.029
12,DHRS1 (UniProt Q96LJ7),0.024
13,COG7 (UniProt P83436),0.026
14,CXorf38 (UniProt Q8TB03),0.068
15,CNST (UniProt Q6PJW8),0.044
16,CUX1 isoform 3 (UniProt P39880),-0.015
17,DHFR (UniProt P00374),0.031
